Gal4-VP16 FLuc: Gal4-VP16 reporter inhibition counter-screen; Potency, µM (doses to about 53.6 µM), without a hit: top-dose activity, negative = inhibition, actives largely listed as inhibitors; AID 2546; Drosophila S2 Gal4-VP16 UAS-luciferase, luminescence, 20 h; hit rate 3.5% among 310,000;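 also: Gal4-VP16 expression switched on by copper sulfate through the metallothionein promoter; potency is read from the fitted curve at half-maximal effect; nearly all actives have a fitted effect of over 50% in size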
TSHR antag: human thyrotropin receptor antagonism; activity change, negative = inhibition, % at 11.5 µM; hit rate 0.2% among 330,000; P16473; TSHR-expressing cells, TSH-stimulated cAMP HTRF, 2 h; stronger effect = lower value;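 active = activity change below a set negative limit, meaning inhibition stronger than a set level, cut at about -70% in these data; inconclusive = activity change between two set negative limits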
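Cell-based HTRF cAMP assay; TSHR cells + compound, TSH EC80 (4nM final), 2 h, 37 deg C. Lysis with anti-cAMP cryptate and cAMP-d2, 30 min RT, read 665/620 nm.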
ELG1 DNA repair: inhibitors of ELG1-dependent DNA repair in HEK293T cells; HEK293T ELG1-luciferase reporter, luminescence, 16 h; DNA damage induced by 5-fluorouridine; Potency, µM (highest dose often 46.1 µM), inactives show at the highest dose activity change, negative = inhibition, actives largely listed as inhibitors; hit rate 2.3% among 330,000; AID 504467; also: potency is read from the fitted curve at half-maximal effect; nearly all actives have a fitted effect of over 55% in size
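Overnight (16 hr) co-exposure of 2,000 cells/well to 5-fluorouridine and compound at 37 °C preceded detection. Luciferase was quantified via ONE-Glo luminescence; loss of signal denotes inhibition.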
Coupling enz: counter-screen for Giardia aldolase inhibitors: coupling enzyme system; coupling enzyme system counterscreen, AmpLite Red fluorescence; activity change, negative = inhibition, % at 58.2 µM, hits read low; hit rate 0.67% among 290,000; AID 2472; in the data active = activity change below about -30%
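Final compound at 57.5 uM, incubated 10 min at RT with coupling enzyme reagent (glyceraldehyde-3-phosphate), then 20 min with substrate and AmpLite Red detection. Fluorescence read at 525/598 nm; tests interference with the coupling assay, not aldolase inhibition.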
RORg inh: blocks mouse ROR gamma transcriptional activity. hit rate 5.4% among 310,000. AID 2551. Potency, µM (highest dose often 53.6 µM), for the others: at the highest dose activity change, negative = inhibition, actives largely listed as inhibitors. Drosophila S2 Gal4-RORgamma UAS-luciferase reporter, 20 h. P51450; also: potency is read from the fitted curve at half-maximal effect; nearly all actives have a fitted effect of over 60% in size
Target sequence (P51450 whole entry, looked up, the tested form may be a part): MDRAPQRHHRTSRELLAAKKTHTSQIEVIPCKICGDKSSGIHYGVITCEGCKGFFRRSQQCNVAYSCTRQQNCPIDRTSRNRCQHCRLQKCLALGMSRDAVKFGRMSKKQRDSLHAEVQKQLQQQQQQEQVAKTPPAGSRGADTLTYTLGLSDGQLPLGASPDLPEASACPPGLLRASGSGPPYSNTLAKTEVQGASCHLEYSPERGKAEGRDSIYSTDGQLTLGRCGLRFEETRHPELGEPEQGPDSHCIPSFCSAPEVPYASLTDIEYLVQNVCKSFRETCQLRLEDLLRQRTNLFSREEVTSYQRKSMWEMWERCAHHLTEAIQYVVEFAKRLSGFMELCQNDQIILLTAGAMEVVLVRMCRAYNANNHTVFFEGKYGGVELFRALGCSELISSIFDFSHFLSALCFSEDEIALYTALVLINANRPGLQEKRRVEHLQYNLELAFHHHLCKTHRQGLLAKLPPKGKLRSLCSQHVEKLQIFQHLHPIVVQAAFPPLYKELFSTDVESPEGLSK
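In this cell-based reporter format, copper sulfate (700 uM final) drives Gal4–ROR gamma fusion expression from a metallothionein promoter in Drosophila Schneider cells; compounds preincubated 1 hr, reporter read after 20 hr at ambient temperature.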
Starred values were filed as active, the others as inactive; u = inconclusive; x = no result given; [ ] = remark or other dose. An excerpt weighted towards active compounds, which were near 8% of everything screened. Unless noted, calls follow the shape of the dose curve; as a rule, active = well fitted curve in the direction sought with a large enough effect; inconclusive = small, poorly fitted or top-dose-only effect, or another doubt; inactive = no such curve, though single readings can be large; an effect the other way counts as inactive or inconclusive. % is scaled to controls: 0 for no effect and ±100 for the full control effect.

SMILES	Gal4-VP16 FLuc	TSHR antag	ELG1 DNA repair	Coupling enz	RORg inh
O=C(N/N=C/c1ccccc1O)NC12CC3CC(CC(C3)C1)C2	15.8µM*	8.5	u	1.4	u
Oc1csc(Cc2nc(-c3ccc(-c4ccccc4)cc3)cs2)n1	-2.7%	3.2	u	0.3	u
O=C(NC(=S)N(CC1CCC1)CC1CCCO1)c1cccc([N+](=O)[O-])c1 (stereo unspecified)	0.282µM*	-2.2	-8.0%	-0.2	56.2µM*
CC(C)C[C@H](NC(=O)c1nc[nH]c1C(=O)NCc1ccc(CNC(=O)OC(C)(C)C)cc1)C(=O)OCc1ccccc1	u	-0.4	u	-7.6	11.2µM*
NCCCCCCN	10.8%	x	x	x	9.2%
COc1ccccc1NC(=O)Nc1ccc2c(c1)nc(C)n2C	u	0.6	u	-1.0	10µM*
COc1ccccc1N1CCN(C(=O)c2sc3ncnc(N4CCN(c5ccccn5)CC4)c3c2C)CC1	-18.2%	-2.0	18.3µM*	-0.2	19.2%
COc1cc(OC)cc(-c2nc3ccccc3c(=O)n2OC(=O)c2ccccc2C)c1	u	-5.2	u	-3.6	12.6µM*
Cc1ccc(-c2nn(-c3ccccc3)cc2C2SCC(=O)N2Cc2ccccc2)o1 (stereo unspecified)	u	18.1	u	-2.3	11.2µM*
CCn1ccnc1CN(C)Cc1nc(Cc2cccc(C(F)(F)F)c2)no1	u	6.8	3.5%	3.5	17.8µM*
COc1ccc(-c2noc(CCC(=O)NC3CCCC3)n2)cc1	-5.7%	-11.8	-1.1%	-1.2	12.3%
COc1cc(C(=O)Nc2nc(-c3ccc(C)cc3)cs2)ccc1OCC(=O)N1CCOCC1	-21.1%	16.9	20.6µM*	-0.8	u
Cc1cccc(CSc2cccc3cccnc23)c1	7.94µM*	5.6	u	-6.9	4.47µM*
Cc1cccc2c(=O)c(-c3ccc4c(c3)OCO4)c(NC(=O)c3ccco3)oc12	3.3%	3.2	10.3µM*	x	-7.6%
CC(C)(C)c1ccc(OCc2ccc(C(=O)N/N=C3\CC4CC=CC34)cc2)cc1 (stereo unspecified)	4.47µM*	-16.1	u	-0.2	7.94µM*
Cc1ccc(OCC(=O)NCCCNC(=O)c2ccccn2)cc1C	-0.8%	1.9	5.6%	0.0	6.3%
CCCCn1c(NCc2ccccc2O)nc2ccccc21	22.7%	-6.6	0.4%	-2.3	u
N#Cc1cnc(Nc2nc3ccccc3o2)nc1-c1ccccc1	5.01µM*	0.5	-15.9%	2.7	2.51µM*
CCCc1cc(=O)[nH]c(SCC(=O)Nc2cccc(S(=O)(=O)N3CCCCC3)c2)n1	x	-20.9	2.0%	x	x
O=C(NNS(=O)(=O)c1ccc2ccccc2c1)c1cc(-c2ccccn2)nc2ccccc12	7.94µM*	-1.5	-4.9%	1.6	7.8%
COc1ccc(CC(=O)Nc2ccc(-c3cn4cccc(C)c4n3)cc2)cc1OC	-0.8%	-3.7	u	2.3	24.7%
Cc1cc(OCC(=O)NC(Cc2ccc(Cl)cc2)C(=O)O)c2c(C)c(C)c(=O)oc2c1 (stereo unspecified)	2.9%	-6.3	u	8.5	0.4%
COc1ccc(-c2cc(C(=O)NC(C)c3ccccn3)c3ccccc3n2)cc1OC (stereo unspecified)	x	4.3	16.4µM*	x	x
CC(C)CC(C(=O)NC1CCCC1)N(Cc1cccs1)C(=O)c1snc(C(N)=O)c1N (stereo unspecified)	-9.3%	4.6	18.4µM*	-6.6	-1.4%
COc1cccc(C2CC(c3cccc(NS(C)(=O)=O)c3)=NN2C(=O)c2ccccc2)c1OC (stereo unspecified)	-13.4%	2.8	-29.8%	1.5	2µM*
SMILES	Gal4-VP16 FLuc	TSHR antag	ELG1 DNA repair	Coupling enz	RORg inh
CCCCC(=O)NC(c1ccccc1Cl)c1ccc2cccnc2c1O (stereo unspecified)	3.55µM*	-8.1	3.26µM*	4.8	5.01µM*
COc1ccccc1CN1C(=NC(=O)C2CCCCC2)SC2CS(=O)(=O)CC21 (stereo unspecified)	-9.5%	-6.3	u	-2.3	-10.8%
C/C(=N\Nc1ccccc1)c1cc2ccccc2oc1=O	u	-3.3	u	-2.6	-30.3%
Cc1nn(C)c(C)c1CCC(=O)N1CCCC(N2CCN(c3ccc(F)cc3)CC2)C1 (stereo unspecified)	12.4%	21.5	10.8%	-3.0	5.7%
CCOC(=O)C1CCCN(C/C=C/c2ccccc2)C1 (stereo unspecified)	-1.2%	3.2	-2.9%	2.4	-14.8%
COc1cc(C(=O)Nc2sc(C)c(C)c2C(=O)O)cc(OC)c1OC	-8.3%	27.2	9.6%	1.7	-41.6%
O=C(Nc1nnc(-c2ccc3c(c2)CCCC3)o1)c1ccccc1Cl	0.794µM*	-8.5	u	16.8	1.26µM*
Cc1cc(C(=O)NNC(=O)c2ccc(Cl)cc2Cl)c(C)o1	x	3.1	u	x	x
COc1ccc(-c2cnn3c(N)c(S(=O)(=O)c4ccccc4)cnc23)cc1	5.62µM*	-35.8	-14.1%	-0.8	2.82µM*
CC1(C)CC(=O)c2cnn(-c3nc4ccccc4[nH]3)c2C1	u	-1.0	u	-5.1	8.91µM*
O=C(c1cc(C(F)(F)F)cc(C(F)(F)F)c1)N1CCC[C@@]2(CCN(Cc3ccccc3)C2)C1	-0.9%	x	x	1.0	12.5%
CCOC(=O)Cc1csc(NC(=O)CSc2nc(=O)[nH]c3c2CCC3)n1	x	-5.9	-17.4%	x	x
Cc1nn(Cc2cccc(C(=O)Nc3ccn(Cc4c(F)c(F)cc(F)c4F)n3)c2)c(C)c1[N+](=O)[O-]	-10.4%	-8.0	20.6µM*	-1.6	-5.0%
Oc1ccc(Nc2nc(-c3ccc(Cl)cc3)cs2)cc1	14.1µM*	x	x	0.5	u
CCC(=O)NC(c1ccc(OC)cc1)c1cc(Cl)c2cccnc2c1O (stereo unspecified)	2.3%	-17.8	-6.1%	-1.2	-31.0%
O=C(Nc1nnc(S(=O)(=O)N2CCCC2)s1)c1ccccc1Cl	-10.1%	-9.5	13.3%	1.0	27.4%
Cc1ccc2nc(N(CCCN(C)C)C(=O)c3cc(-c4cccs4)nc4ccccc34)sc2c1	u	-5.6	-22.7%	-1.2	14.1µM*
O=C(COC(=O)c1ccc([N+](=O)[O-])o1)NC1CCCc2ccccc21 (stereo unspecified)	x	-13.5	u	x	x
O=C(NC(=S)Nc1ccccc1Cl)c1cncc(C#Cc2ccccc2)c1	-5.5%	-8.7	16.2%	0.6	-31.8%
O=c1c2cc(Br)ccc2nc(-c2cccc(C(F)(F)F)c2)n1O	20µM*	-16.0	u	8.8	3.55µM*
CC(=O)OCC#CCSc1nc2ccccc2n1C	u	5.7	16.4%	2.0	12.6µM*
COc1ccccc1NC(=O)COC(=O)c1ccc2ccccc2n1	x	38.4	-3.3%	x	x
